Assays:
Assay in all cases: protein binding microarray; high values mean tight binding
Details in all cases: dsDNA, one strand shown
[1] = molecular target: RELARELA (p65 homodimer) (Homo sapiens, UniProt Q04206 1-307)
[2] = molecular target: p50p50 homodimer (Homo sapiens, UniProt P19838 7-356)
[3] = molecular target: T1, p52p52 homodimer (Homo sapiens, UniProt Q00653 4-332)
T1 sequence: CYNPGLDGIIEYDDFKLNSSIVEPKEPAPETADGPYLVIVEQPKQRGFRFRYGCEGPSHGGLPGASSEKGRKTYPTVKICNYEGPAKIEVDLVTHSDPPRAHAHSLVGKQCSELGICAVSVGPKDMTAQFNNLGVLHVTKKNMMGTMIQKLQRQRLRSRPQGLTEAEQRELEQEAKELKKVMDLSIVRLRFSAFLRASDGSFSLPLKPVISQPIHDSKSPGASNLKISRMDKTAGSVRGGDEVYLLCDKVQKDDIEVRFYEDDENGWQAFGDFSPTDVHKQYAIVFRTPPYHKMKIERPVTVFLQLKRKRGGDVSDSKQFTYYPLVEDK

[4] = molecular target: RELA (p65) subunit of heterodimer;p50 subunit (Homo sapiens;Homo sapiens, UniProt Q04206;P19838 1-307;7-356)
RELA (p65) subunit of heterodimer;p50 subunit, sequence (Q04206 1-307, chain 1 of 2): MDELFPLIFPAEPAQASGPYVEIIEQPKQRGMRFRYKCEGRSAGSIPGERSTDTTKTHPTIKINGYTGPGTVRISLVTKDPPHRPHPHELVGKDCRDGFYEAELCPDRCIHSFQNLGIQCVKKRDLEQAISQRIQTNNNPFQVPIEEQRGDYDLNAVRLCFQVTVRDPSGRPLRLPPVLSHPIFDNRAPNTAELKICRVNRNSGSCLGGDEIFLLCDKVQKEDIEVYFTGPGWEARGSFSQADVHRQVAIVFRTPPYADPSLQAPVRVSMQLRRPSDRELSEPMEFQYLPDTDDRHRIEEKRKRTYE
RELA (p65) subunit of heterodimer;p50 subunit, sequence (P19838 7-356, chain 2 of 2): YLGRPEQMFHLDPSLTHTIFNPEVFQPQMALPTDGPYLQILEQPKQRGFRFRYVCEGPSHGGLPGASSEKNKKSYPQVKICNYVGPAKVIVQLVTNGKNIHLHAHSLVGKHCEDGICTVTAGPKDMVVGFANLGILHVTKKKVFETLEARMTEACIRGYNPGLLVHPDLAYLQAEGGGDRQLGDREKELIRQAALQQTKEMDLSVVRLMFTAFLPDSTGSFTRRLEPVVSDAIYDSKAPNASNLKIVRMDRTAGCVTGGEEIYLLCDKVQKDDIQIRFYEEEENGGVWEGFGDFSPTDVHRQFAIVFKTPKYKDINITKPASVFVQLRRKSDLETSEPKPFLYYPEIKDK

[5] = molecular target: RELA (p65) subunit of heterodimer;p52 subunit (Homo sapiens;Homo sapiens, UniProt Q04206;Q00653 1-307;4-332)
[6] = molecular target: RELB subunit;p50 subunit (Homo sapiens;Homo sapiens, UniProt Q01201;P19838 120-401;7-356)
[7] = molecular target: T2, RELB subunit;p52 subunit (Homo sapiens;Homo sapiens, UniProt Q01201;Q00653 120-401;4-332)
T2 sequence 1: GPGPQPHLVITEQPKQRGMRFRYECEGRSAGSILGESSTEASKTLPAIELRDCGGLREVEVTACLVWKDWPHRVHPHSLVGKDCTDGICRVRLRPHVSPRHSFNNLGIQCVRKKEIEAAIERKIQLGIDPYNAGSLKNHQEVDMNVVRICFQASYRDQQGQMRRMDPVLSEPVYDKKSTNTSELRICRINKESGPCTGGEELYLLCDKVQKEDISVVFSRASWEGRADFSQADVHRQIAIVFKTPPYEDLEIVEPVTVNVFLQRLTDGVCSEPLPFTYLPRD
T2 sequence 2: T1 sequence

[8] = molecular target: C-Rel subunit;p50 subunit (Homo sapiens;Homo sapiens, UniProt Q04864;P19838 1-285;7-356)
[9] = molecular target: T3, C-Rel subunit;p52 subunit (Homo sapiens;Homo sapiens, UniProt Q04864;Q00653 1-285;4-332)
T3 sequence 1: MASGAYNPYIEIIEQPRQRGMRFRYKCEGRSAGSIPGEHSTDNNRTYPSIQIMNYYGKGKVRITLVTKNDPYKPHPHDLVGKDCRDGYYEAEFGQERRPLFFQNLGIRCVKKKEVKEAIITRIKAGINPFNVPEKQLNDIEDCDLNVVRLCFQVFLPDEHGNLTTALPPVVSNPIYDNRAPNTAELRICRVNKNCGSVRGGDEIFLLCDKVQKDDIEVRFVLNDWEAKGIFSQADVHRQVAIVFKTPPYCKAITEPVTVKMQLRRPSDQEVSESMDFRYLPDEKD
T3 sequence 2: T1 sequence

RELARELA (p65 homodimer), sequence (Q04206 1-307): as the sequence (Q04206 1-307, chain 1 of 2) above
p50p50 homodimer, sequence (P19838 7-356): as the sequence (P19838 7-356, chain 2 of 2) above

Row | Sequence | binding signal [1] [z-score] | binding signal [2] [z-score] | binding signal [3] [z-score] | binding signal [4] [z-score] | binding signal [5] [z-score] | binding signal [6] [z-score] | binding signal [7] [z-score] | binding signal [8] [z-score] | binding signal [9] [z-score]
1 | GGAAACTCCCC | 3.23 | 1.08 | 2.01 | 2.39 | 2.23 | 1.32 | 2.1 | 2.15 | 2.63
2 | AGAATAATCCT | -0.568 | -1.24 | -0.591 | -0.939 | -0.846 | -0.98 | -0.603 | -0.925 | -0.909
3 | CGGGTGCCCCC | -0.0899 | 0.777 | 0.373 | 0.794 | 0.707 | 0.779 | 1.05 | 0.974 | 0.84
4 | CGGTACATCCC | 0.722 | 0.342 | 1.69 | 0.384 | 0.93 | 0.529 | 0.811 | 0.0779 | 0.879
5 | AAAGATGTCCC | 0.336 | 0.646 | 0.345 | 0.492 | 0.185 | 0.741 | 0.487 | 0.497 | -0.0919
6 | AAGGTCCTCCT | -0.719 | -0.992 | -0.49 | -0.86 | -0.773 | -0.932 | -0.687 | -1.16 | -0.643
7 | GGATATCTCCC | 0.156 | 0.192 | 0.0332 | 0.149 | 0.0232 | 0.028 | -0.143 | -0.122 | -0.036
8 | CAGAAAATCCC | 1.82 | 0.978 | 1.18 | 0.992 | 1.13 | 0.966 | 1.04 | 0.902 | 1.19

From paper PMC3218832
